Compounds with a hit are over-represented: about 3.8% of the library has one in this group of screens.
HepG2 viability – kills HepG2 cells in TGF-b inhibitor counter-screen. HepG2 CAGA-GFP viability, ATP luminescence, 18 h. Potency, µM (doses to about 46.1 µM), without a hit: at the top dose activity change, negative = cytotoxicity, actives largely listed as cytotoxic. actives 0.76% (n = 410,000). AID 588856
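CellTiter-Glo luminescence gave cytotoxicity after 18 hours at 37 degrees C. The cells were HepG2 CAGA-GFP in 1% FBS DMEM, stimulated with 500 pg/mL TGF-beta after compound addition. %Activity was normalised to no-cell wells (complete cell-killing) and DMSO (no toxicity), and curves were fitted and classified.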
HT1080NT lethal – kills 2HG-producing HT-1080-NT fibrosarcoma cells. Potency, µM (highest dose often 46.1 µM), without a hit: at the top dose activity, negative = less viability, actives largely listed as cytotoxic. AID 686970. HT-1080-NT fibrosarcoma viability, CellTiter-Glo ATP luminescence, 48 h. actives 1.6% (n = 360,000);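 further: NT is the 2HG producing partner of a matched IDH1 knockdown line; 0% = DMSO-treated cells and -100% = media-only wells without cells; nearly all actives have a fitted effect of over 55% in size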
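HT-1080-NT fibrosarcoma cells (2HG-overproducing), 750 cells/well in RPMI with 5% FBS, dosed after 2 h and incubated 48 h at 37C. CellTiter-Glo luminescence normalized to DMSO and no-cell wells; concentration-response curves fitted and classed.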
S2 tox – viability counter-screen for ATXN expression inhibitors; AID 651635; S2 cells (HEK-293 line with an ATXN2-luciferase reporter) viability, CellTiter-Fluor protease fluorescence, 24 h; actives 0.49% (n = 400,000); Potency, µM (series often up to 56.7 µM), hits mostly cytotoxic; further: nearly all actives have a fitted effect of over 40% in size
ATXN2 expr inh – reduces ATXN2 reporter expression in HEK-293 cells; actives 0.72% (n = 360,000); Potency, µM (highest dose often 57 µM), for inactives: at the top dose activity change, negative = inhibition, usual class: inhibitors; HEK-293 ATXN2-luciferase reporter, luminescence, 24 h; AID 1745845; further: on the % scale 0 is the no-effect control and ±100 the full control effect; nearly all actives have a fitted effect of over 55% in size
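qHTS (up to 57 uM final) was run with 24 h compound exposure of reporter cells at 37 °C. Each well was multiplexed: SteadyGlo luminescence measured ATXN2-luciferase expression after a fluorogenic Gly-Phe-AFC viability readout (25 uM final).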
HT1080 IDH1KD tx – HT-1080 IDH1 knockdown cell toxicity (counter line) | actives 2% (n = 360,000) | AID 686971 | Potency, µM (series often up to 46.1 µM), without a hit: top-dose activity, negative = toxicity, hits mostly cytotoxic | HT-1080 IDH1 knockdown viability, ATP luminescence, 48 h;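 further: 0% = DMSO wells and -100% = cell-free medium wells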
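Viability of IDH1-knockdown HT-1080 fibrosarcoma cells was assessed by CellTiter-Glo after 48 h at 37 °C with titrated compound; concentration-effect curves were classified by fit quality and response size.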
TGFb inhibitor – blocks TGF-b signaling; actives 1.2% (n = 410,000); HepG2 CAGA-GFP TGF-b/SMAD3 reporter, GFP fluorescence, 18 h; TGF-beta stimulated, 500 pg/mL final; AID 588855; Potency, µM (highest dose often 46.1 µM), without a hit: top-dose activity, negative = inhibition, most hits filed as inhibitors; further: on the % scale 0 is the no-effect control and ±100 the full control effect; nearly all actives have a fitted effect of over 65% in size
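Inhibition of TGF-beta-driven CAGA-GFP reporter expression in HEPG2 cells is measured by cellular GFP fluorescence after 18 h stimulation with 500 pg/mL recombinant TGF-beta in 1% FBS medium at 37 degrees C.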
An asterisk follows results filed as active; i = inactive; u = inconclusive; x = no result given. The call rests on the fitted dose curve; in most records, active means well fitted curve in the direction sought with a large enough effect; inconclusive means small, poorly fitted or top-dose-only effect, or another doubt; inactive means no such curve, though single readings can be large; an effect the other way counts as inactive or inconclusive. Potency means the concentration at half of the fitted maximal effect.

SMILES | HepG2 viability | HT1080NT lethal | S2 tox | ATXN2 expr inh | HT1080 IDH1KD tx | TGFb inhibitor
CCC1CN(CCNC(=O)c2ccc(N3CCOCC3)cc2)Cc2cc(OC)ccc2O1 (stereo not drawn) | x | x | i | x | x | x
Cc1ccccc1OCC(=O)Nc1sc2c(c1C#N)CC(C)(C)NC2(C)C | -24.7% | 23.1µM* | i | -22.3% | u | 0.0%
CCOc1ccc(C(NC(C)=O)c2cc(Cl)c3cccnc3c2O)cc1 (stereo not drawn) | -59.2% | x | x | x | x | 3.16µM*
CCOC(=O)c1ccc(NC(=S)N(CCCN(CC)CC)Cc2ccco2)cc1 | -20.1% | -12.8% | i | -6.7% | -20.5% | -1.3%
Nc1nccc(Oc2ccc(NC(=O)c3c[nH]cc(-c4ccc(F)cc4)c3=O)cc2F)c1Cl | x | x | x | 30.6µM* | x | x
COc1cc(C2C(C#N)=C(N)Oc3cc(N)ccc32)cc(OC)c1OC (stereo not drawn) | -2.0% | u | u | 26.0% | 0.581µM* | -17.7%
O=C(N/N=C/c1cccc([N+](=O)[O-])c1)c1cnccn1 | 6.9% | 18.8% | i | 13.5% | 17.6% | -4.8%
CCN(CC)CCNC(=O)c1cc2c(=O)n(C)c3ccccc3c2s1 | -53.3% | u | i | -16.8% | u | -18.4%
Cc1ccc(C(=O)NCCN(C)C)c(C)c1 | -1.8% | 5.7% | u | 3.1% | 9.3% | -7.5%
CCOC(=O)[C@]12CCCC=C1N(Cc1ccccc1)C(=O)[C@H](CC(=O)N1CCN(C(=O)C3CC3)CC1)C2 | x | 6.2% | x | x | -13.6% | x
COc1ccccc1C(=O)N[C@@H]1c2ccccc2C2(CCN(Cc3nccs3)CC2)[C@H]1OC | x | x | i | x | x | x
Cc1ccccc1Nc1c([N+](=O)[O-])cncc1[N+](=O)[O-] | -26.7% | -1.7% | i | -11.5% | 8.4% | u
O=c1cc(CCl)nc(Cc2c(Cl)cccc2Cl)[nH]1 | -33.3% | 23.1µM* | u | u | 25.9µM* | -8.5%
COc1ccc(/C=C2\CCc3ccccc3C2=O)cc1OC | 9.4% | 2.0% | i | 42.2% | -0.1% | u
Cc1ccc2c(c1)C(=O)C(=O)N2Cc1ccc(Br)cc1 | -30.6% | u | u | -36.4% | 23.1µM* | u
N=c1c2c(-c3ccccc3)c(-c3ccccc3)n(Cc3ccco3)c2ncn1CCCO | 17.8µM* | 20.6µM* | i | -36.7% | 8.2µM* | 25.1µM*
Cc1ncc2c(c1CNS(=O)(=O)N(C)C)CCN(C(=O)c1c(F)cccc1F)C2 | x | x | i | x | x | x
O=C(NNc1ncc(C(F)(F)F)cc1Cl)c1ccc(Cl)c(Cl)c1 | -6.2% | 5.5% | i | 0.8% | -9.6% | -14.4%
CCOC(=O)Cc1[nH]nc2c1C(C1C=CCCC1)C(C#N)=C(N)O2 (stereo not drawn) | 20µM* | u | i | -7.6% | 20.6µM* | u
O=C(NC1CCCCC1)C1c2ccccc2OCC(=O)N1CCc1c[nH]c2ccccc12 (stereo not drawn) | x | 0.0% | u | -1.4% | 25.9µM* | x
Cc1cc(S(=O)(=O)c2ccc([N+](=O)[O-])cn2)ccc1Br | 1.9% | 2.31µM* | x | u | 3.66µM* | u
O=C(NCCCN1CCN(c2ccccc2F)CC1)c1ccc2nc(Cc3ccccc3)oc2c1 | -42.6% | x | x | x | x | u
CC1CCN(CC(=O)Nc2cccc(C(=O)Nc3cccc(C(F)(F)F)c3)c2)CC1 | -55.5% | 16.4µM* | u | u | 23.1µM* | u
CCCC1=Nc2cc(C(=O)NCCCOC(C)C)ccc2Sc2ccccc21 | 4.6% | 11.6µM* | i | -15.5% | 18.4µM* | -29.2%
